From paper PMC4336329 (PLoS ONE, 2015) come the findings set out here.

The campaign covered roughly 310,000 compounds. About 14,000 (4.5%) showed an effect of 50% or more. The effect is printed as a negative number. What follows is part of a selection rich in strong results, with near analogues and random picks from the rest.
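Further: peak tail current of the secondary pulse compared with the same well before compound.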

The assay deals with human ether-à-go-go-related gene (hERG) potassium channel (human, UniProt Q12809). Put plainly: primary screen, population patch clamp on CHO cells stably expressing hERG; higher = less effect of the substance.
Chain of human ether-à-go-go-related gene (hERG) potassium channel (Q12809 whole entry, looked up): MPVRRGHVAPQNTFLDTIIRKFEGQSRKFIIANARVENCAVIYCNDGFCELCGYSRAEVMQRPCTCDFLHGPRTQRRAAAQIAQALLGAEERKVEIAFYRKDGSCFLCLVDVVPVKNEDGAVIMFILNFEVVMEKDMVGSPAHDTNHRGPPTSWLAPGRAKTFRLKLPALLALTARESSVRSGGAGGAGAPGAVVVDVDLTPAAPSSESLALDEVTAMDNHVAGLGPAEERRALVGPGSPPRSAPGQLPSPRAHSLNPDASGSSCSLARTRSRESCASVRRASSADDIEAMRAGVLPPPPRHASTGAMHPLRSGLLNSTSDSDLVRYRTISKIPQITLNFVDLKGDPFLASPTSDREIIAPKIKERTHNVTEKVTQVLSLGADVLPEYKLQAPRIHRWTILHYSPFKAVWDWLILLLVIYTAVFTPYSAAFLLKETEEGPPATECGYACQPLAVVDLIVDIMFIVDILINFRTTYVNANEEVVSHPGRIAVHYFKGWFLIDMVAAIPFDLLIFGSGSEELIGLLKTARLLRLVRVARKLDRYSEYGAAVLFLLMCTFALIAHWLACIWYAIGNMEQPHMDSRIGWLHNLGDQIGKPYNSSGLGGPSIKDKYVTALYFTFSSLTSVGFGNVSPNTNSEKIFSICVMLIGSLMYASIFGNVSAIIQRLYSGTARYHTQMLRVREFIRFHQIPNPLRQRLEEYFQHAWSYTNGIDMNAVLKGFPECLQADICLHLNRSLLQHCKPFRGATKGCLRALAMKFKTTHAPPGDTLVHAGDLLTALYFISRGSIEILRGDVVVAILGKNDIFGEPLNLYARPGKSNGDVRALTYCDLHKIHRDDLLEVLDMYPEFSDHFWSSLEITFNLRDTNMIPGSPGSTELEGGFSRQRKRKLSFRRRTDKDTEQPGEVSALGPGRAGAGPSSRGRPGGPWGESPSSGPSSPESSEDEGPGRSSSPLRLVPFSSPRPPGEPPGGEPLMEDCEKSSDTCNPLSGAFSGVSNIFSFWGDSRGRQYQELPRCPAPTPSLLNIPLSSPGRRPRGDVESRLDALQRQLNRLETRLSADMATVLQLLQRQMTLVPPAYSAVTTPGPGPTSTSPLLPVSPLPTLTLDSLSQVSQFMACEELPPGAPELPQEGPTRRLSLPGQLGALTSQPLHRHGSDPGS
For the compound `Cn1cc(CN2CCC(C(=O)Nc3cccc(-c4cscn4)c3)CC2)cn1`, the “hERG current change (%, negative = inhibition) at 10uM” value is listed as 5.33%. In the case of `COCCCNCCCOc1ccc(C)cc1Br.O=C(O)C(=O)O`, the “hERG current change (%, negative = inhibition) at 10uM” value stood at -30.7%. For the compound `Oc1ccccc1C1=Nc2ncnn2C(c2ccccc2)C1` (stereo not drawn), the “hERG current change (%, negative = inhibition) at 10uM” value is recorded as -16.6%. On to `COc1ccc(S(=O)(=O)N2CCC(NC(=O)c3cccnc3)CC2)cc1`, for which the “hERG current change (%, negative = inhibition) at 10uM” value is given as -64.7%.

Take `Clc1ccc(CNc2nc(CN3CCOCC3)nc3scc(-c4ccccc4)c23)cc1`: the “hERG current change (%, negative = inhibition) at 10uM” value is -9.73%.

Take `CCOc1ccc(/C=N/Nc2nc(N3CCCC3)nc(N3CCCC3)n2)cc1OC`: the “hERG current change (%, negative = inhibition) at 10uM” value is on record as -12%. On to `Cc1ccc(C(=O)OCC(=O)Nc2ncc(C(F)(F)F)cc2Cl)cc1NC(=O)c1ccco1`, for which the “hERG current change (%, negative = inhibition) at 10uM” value is -50.1%.

For the compound `CC(=O)Nc1ccc(Oc2cc(NC(C)=O)cc([N+](=O)[O-])c2)cc1`, the “hERG current change (%, negative = inhibition) at 10uM” value was determined as 6.36%. With `COc1cccc(NC(=O)CN2CCCCCC2)c1.Cl` the figure was 11.6%; with `Cc1cc(C(=O)NC2CC(C)(C)Cc3c2cnn3-c2ccc(F)cc2)nn1C` (stereo not drawn), -14.8%; with `CCOC(=O)C1CCCN(C(=O)c2cc(S(=O)(=O)N3CCCCCC3)ccc2OC)C1` (stereo not drawn), -17.4%. Take `C=CCNC(=O)C1CC2Cn3c(nc4cc5ccccc5cc43)C2N1C` (stereo not drawn): the “hERG current change (%, negative = inhibition) at 10uM” value worked out at -16.2%.

As for `COCCn1c(SCC(=O)Nc2ccc(Cl)cn2)nc2ccccc21`, the “hERG current change (%, negative = inhibition) at 10uM” value came out at -32.1%. Turning to `Cc1cccc(Nc2nc(N)nc(CN3CCN(Cc4ccc5c(c4)OCO5)CC3)n2)c1`, the “hERG current change (%, negative = inhibition) at 10uM” value is given as -75.2%. `Cc1cccn2c(=O)c3cc(C(=O)NCCN4CCOCC4)c(=N)n(Cc4ccc(F)cc4)c3nc12`: the “hERG current change (%, negative = inhibition) at 10uM” value was -72.9%.

Consider `Cc1nc2cc(C(F)(F)F)ccc2n1C1CCN(Cc2nnnn2Cc2ccc3c(c2)OCO3)CC1`, for which the “hERG current change (%, negative = inhibition) at 10uM” value is -54.1%. With `CN(C)CCNc1nc2c(c(=O)[nH]c(=O)n2C)n1CCOc1ccccc1` the figure was -5.88%. Turning to `Cc1nc2ccccc2c2oc(C(=O)NCCN3CCN(C)CC3)cc12`, the “hERG current change (%, negative = inhibition) at 10uM” value is 12.4%. With `Cc1cc(C(=O)NC2CCCN(Cc3ccc(Cl)cc3)C2)no1` (stereo not drawn) the figure was -34.6%; with `O=[N+]([O-])c1cccc(CN2CCC(Cc3ccccc3)CC2)c1`, -31.4%. Take `CNC(=O)c1c(NC(=O)c2ccc(N3C(=O)CCC3=O)cc2)sc2c1CCCC2`: the “hERG current change (%, negative = inhibition) at 10uM” value is listed as -13.3%.

With `CCOC(=O)C1=C(COC(=O)c2ccc(C)s2)NC(=O)NC1C` (stereo not drawn), the “hERG current change (%, negative = inhibition) at 10uM” value is recorded as -5.32%. As to `CCOC(=O)[C@H]1[C@H]2COc3cc(OC)ccc3[C@@H]2N2C(=O)c3cc(OC)c(OC)cc3NC(=O)[C@@]12C`, the “hERG current change (%, negative = inhibition) at 10uM” value is -2.44%. For the compound `O=C(NC1CCN(C(=O)NCc2ccccc2)CC1)c1ccc(F)cc1`, the “hERG current change (%, negative = inhibition) at 10uM” value is -15.8%. Consider `O=C(CSc1nnc(-c2cccnc2)n1Cc1ccco1)c1ccc2ccccc2c1`, for which the “hERG current change (%, negative = inhibition) at 10uM” value was -45.6%.

With `Cc1ccc([N+](=O)[O-])cc1N(CC(=O)N1CCCCC1)S(C)(=O)=O`, the “hERG current change (%, negative = inhibition) at 10uM” value is recorded as 12.2%. The value for `Cc1ccc(Cc2nnc3n(-c4cccc(C)c4)nc(C(=O)c4ccccc4)n3c2=O)cc1` was -3.85%; that for `Cc1c(/C=N/NC(=O)c2ccc(Br)o2)cnn1C` was 21%; that for `O=C(Nc1ccc2c(c1)OCO2)c1c(F)cccc1F` was 3.95%.

Consider `O=C(NC1CCCC1)C(c1ccncc1)N(Cc1ccccc1)C(=O)Cc1cccs1` (stereo not drawn), for which the “hERG current change (%, negative = inhibition) at 10uM” value was determined as -14.1%. The value for `Oc1nc(Nc2ccc(Cl)cc2Cl)sc1/C=C1\C=Nc2ccccc21` was 9.08%; that for `COc1ccc2c(c1)c(C(O)CN1CCN(Cc3ccc4c(c3)OCO4)CC1)c(C)n2C` (stereo not drawn) was -11%.

For `N#Cc1c2c(c(Nc3ccc(O)cc3)n3c1nc1ccccc13)CCC2`, the “hERG current change (%, negative = inhibition) at 10uM” value was 5.51%. With `O=C(CN1CCN(C(=O)c2ccccc2)CC1)Nc1ccc(Cl)cc1F` the figure was -71%; with `CCN1CCN(CC(=O)N2N=CCC2c2ccccc2)CC1` (stereo not drawn), 3.12%; with `O=C(CCc1nc2ccccc2[nH]1)N1CCN(C(=O)c2ccco2)CC1`, 6.93%. Regarding `CCS(=O)(=O)N1CCC(C(=O)N2CCC3(CC2)OCCO3)CC1`, the “hERG current change (%, negative = inhibition) at 10uM” value is reported as 6.65%. With `O=C(NCC1CCCN(C(=O)c2cscn2)C1)c1ccc(-c2ccccc2)cc1` (stereo not drawn) the figure was -15.1%; with `O=C1OC2(c3ccccc3)C3CCCC2C13`, 11.1%; with `CCCc1nn(C(=O)c2ccccc2)c2c1C(=O)CC(C)(C)C2`, 11.5%. In the case of `COc1ccc(-c2[nH]ncc2CN2CCC(N3CCSCC3)CC2)cc1F`, the “hERG current change (%, negative = inhibition) at 10uM” value amounted to -22.5%. For `C=CCN1C2CCCC1CC(NC(=O)Nc1cc(C)cc(C)c1)C2` (stereo not drawn), the “hERG current change (%, negative = inhibition) at 10uM” value is -51.8%.

Regarding `O=C(Cc1cccs1)N1CCN(c2cccc(Cl)c2)CC1`, the “hERG current change (%, negative = inhibition) at 10uM” value was found to be -12%. Regarding `CC(C)CCCN1C(Nc2ccccc2)=NC[C@@H]1CC(C)C`, the “hERG current change (%, negative = inhibition) at 10uM” value is reported as -60.1%. As for `O=C(CSc1ncn[nH]1)Nc1cccc2ccccc12`, the “hERG current change (%, negative = inhibition) at 10uM” value is on record as 3.88%. With `CN1C(CC(=O)c2ccccc2)CCCC1CC(O)c1ccccc1` (stereo not drawn) the figure was -82.4%; with `CCCCn1c(N)c(N(CC)C(=O)CCNC(=O)NC23CC4CC(CC(C4)C2)C3)c(=O)[nH]c1=O`, 8.45%; with `O=C(C[n+]1ccc(C(=O)N/N=C/c2ccc(OCc3ccccc3)cc2)cc1)c1ccccc1.[Br-]`, 1.3%. For `COc1ccc(O)c(CN2CCCC(C(=O)Nc3cccc(-n4cccn4)c3)C2)c1` (stereo not drawn), the “hERG current change (%, negative = inhibition) at 10uM” value is on record as -14.9%. For `COc1ccc(OCC(=O)Nc2ccc3c(c2)nc(CN2CCCC2)n3C)cc1`, the “hERG current change (%, negative = inhibition) at 10uM” value is listed as -26.9%. With `CCOC(=O)C1CCCN(C(=O)c2ccc(-c3ccc([N+](=O)[O-])cc3)o2)C1` (stereo not drawn) the figure was -56.1%; with `O=C(O)CCCCCN1C(=O)/C(=C\c2ccc(-c3ccc(Cl)cc3)o2)SC1=S`, 18%; with `COc1ccc(OC)c(NC(=O)CCc2nnc3ccc(NCc4ccco4)nn23)c1`, -15.2%. With `Cc1ccc(OCC(=O)NNC(=O)c2ccc(-n3cncn3)c([N+](=O)[O-])c2)cc1` the figure was -2.51%.
